Data: PubChem BioAssay
Active and inactive are the calls of the source.

Tests used:
[1] = anti-His antibody binders, primary screen, artefact control for SMM control protein annotation, biochemical, small-molecule microarray, 635 nm fluorescence (AID 1128); settings: anti-His Alexa647 antibody binding, higher = more signal;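 note: score merges feature fluorescence with signal-to-noise for each printed compound spot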
[2] = tested on: Human papillomavirus type 1a E7 protein (residues 1-88); assay: HPV1a E7 small-molecule binders, primary screen, biochemical, small-molecule microarray, residues 1-88, 635 nm (AID 1129); settings: small-molecule microarray binding, fluorescence 635 nm; higher = more signal
[3] = target: Focal adhesion kinase 1 (Homo sapiens) (UniProt Q05397); assay: small-molecule microarray binders of FAK, primary screen, biochemical, 635/667 nm fluorescence, BSA, DTT (AID 1130); settings: PTK2 binding, 635 nm fluorescence, higher = more signal;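 note: composite of spot emission at 667 nm and signal to noise over triplicate slides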
Sequence of Focal adhesion kinase 1 (Homo sapiens) (Q05397 whole entry, looked up): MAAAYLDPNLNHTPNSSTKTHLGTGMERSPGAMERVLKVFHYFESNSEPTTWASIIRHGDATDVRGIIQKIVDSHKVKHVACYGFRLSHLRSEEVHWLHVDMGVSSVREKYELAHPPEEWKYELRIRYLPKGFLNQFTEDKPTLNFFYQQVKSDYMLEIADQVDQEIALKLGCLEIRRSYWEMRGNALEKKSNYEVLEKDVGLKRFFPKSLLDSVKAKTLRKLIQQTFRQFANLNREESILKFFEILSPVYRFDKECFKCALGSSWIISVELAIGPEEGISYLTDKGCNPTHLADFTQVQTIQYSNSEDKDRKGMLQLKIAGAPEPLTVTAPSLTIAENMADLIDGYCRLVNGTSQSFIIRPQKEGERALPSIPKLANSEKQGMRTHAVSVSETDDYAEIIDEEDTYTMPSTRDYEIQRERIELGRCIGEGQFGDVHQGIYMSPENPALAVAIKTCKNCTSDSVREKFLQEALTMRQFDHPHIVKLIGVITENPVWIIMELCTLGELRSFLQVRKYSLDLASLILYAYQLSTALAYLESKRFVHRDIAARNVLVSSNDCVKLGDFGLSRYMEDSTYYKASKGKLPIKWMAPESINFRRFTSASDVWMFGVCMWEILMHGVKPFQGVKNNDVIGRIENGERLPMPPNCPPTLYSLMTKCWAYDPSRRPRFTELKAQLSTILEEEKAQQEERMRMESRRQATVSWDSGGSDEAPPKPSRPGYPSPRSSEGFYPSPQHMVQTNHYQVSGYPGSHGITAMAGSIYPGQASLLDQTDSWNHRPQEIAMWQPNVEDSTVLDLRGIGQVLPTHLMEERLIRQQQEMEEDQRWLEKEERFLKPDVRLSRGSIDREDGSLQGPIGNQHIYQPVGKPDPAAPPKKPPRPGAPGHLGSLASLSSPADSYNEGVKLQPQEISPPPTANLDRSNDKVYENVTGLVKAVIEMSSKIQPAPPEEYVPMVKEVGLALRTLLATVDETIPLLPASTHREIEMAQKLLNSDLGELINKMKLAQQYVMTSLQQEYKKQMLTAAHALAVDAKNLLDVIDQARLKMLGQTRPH

[4] = tested on: Fibrinogen (Alexa647-labelled); assay: fibrinogen binders on compound microarrays, profiling panel, artefact control for SMM control-protein annotation, biochemical, small-molecule microarray, 635/667 nm fluorescence (AID 1131); settings: fibrinogen-A647 binding fluorescence, higher = more signal;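 note: z-score merges 667 nm fluorescence with per-spot signal-to-noise over triplicate slides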
[5] = target: Follistatin (Homo sapiens) (UniProt P19883); assay: follistatin binders on small-molecule microarrays, primary screen, biochemical, small-molecule microarray, 635/667 nm fluorescence (AID 1132); settings: FST binding, 635 nm fluorescence, higher = more signal
Sequence of Follistatin (Homo sapiens) (P19883 whole entry, looked up): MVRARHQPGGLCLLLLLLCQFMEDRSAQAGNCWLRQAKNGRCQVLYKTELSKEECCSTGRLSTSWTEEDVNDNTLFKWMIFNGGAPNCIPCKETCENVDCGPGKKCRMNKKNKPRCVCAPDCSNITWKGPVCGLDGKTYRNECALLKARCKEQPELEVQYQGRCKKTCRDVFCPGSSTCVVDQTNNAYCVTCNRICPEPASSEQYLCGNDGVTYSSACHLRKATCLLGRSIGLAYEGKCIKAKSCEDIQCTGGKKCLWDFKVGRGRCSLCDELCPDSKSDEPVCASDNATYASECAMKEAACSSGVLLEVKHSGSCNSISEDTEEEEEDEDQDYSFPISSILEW

[6] = target: Fibroblast growth factor 2 (Homo sapiens) (UniProt P09038); assay: FGF2 binders on small-molecule microarrays, primary screen, biochemical, small-molecule microarray, 635/667 nm fluorescence (AID 1133); settings: small-molecule microarray binding, FGF2, fluorescence 635/667; higher = more signal
Sequence of Fibroblast growth factor 2 (Homo sapiens) (P09038 whole entry, looked up): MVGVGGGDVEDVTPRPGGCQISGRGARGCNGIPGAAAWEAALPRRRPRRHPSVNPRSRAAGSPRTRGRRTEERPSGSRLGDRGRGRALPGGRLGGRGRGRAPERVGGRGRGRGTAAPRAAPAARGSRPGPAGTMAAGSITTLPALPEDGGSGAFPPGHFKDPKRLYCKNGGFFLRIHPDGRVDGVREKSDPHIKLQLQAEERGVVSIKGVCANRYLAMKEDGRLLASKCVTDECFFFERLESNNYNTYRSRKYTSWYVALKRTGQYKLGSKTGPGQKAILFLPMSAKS

[7] = mitochondrial membrane potential change in A549 cells, profiling panel, cell-based, JC-1 fluorescence, basal, 24 h, 100 nL (AID 1138); settings: higher = more signal;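 note: A549 lung adenocarcinoma cells under basal conditions with no added stimulus; test concentration not given here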
Lefty1 = Lefty1 binders on small-molecule microarrays, primary screen, biochemical, small-molecule microarray, 635/667 nm fluorescence (AID 1139); settings: small-molecule microarray binding, fluorescence 635/667; higher = more signal
[8] = tested on: wheat germ agglutinin (Triticum aestivum), Alexa647-labelled; assay: wheat germ agglutinin binders on compound microarrays, profiling panel, artefact control for SMM control-protein annotation, biochemical, small-molecule microarray, 635/667 nm fluorescence (AID 1140); settings: WGA-A647 binding, 635 nm fluorescence, higher = more signal;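 note: score merges 667 nm feature emission with signal to noise over triplicate slides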
[9] = target: Luciferin 4-monooxygenase (Photinus pyralis) (UniProt P08659); assay: firefly luciferase enzyme inhibitors, primary screen, biochemical, luminescence, purified enzyme, 2006 set (AID 1141); settings: SteadyGlo luminescence, 30 min, higher = more signal, called active from +8 up or from −8 down;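 note: cell-free assay with purified firefly luciferase at 100 ng per well in PBS; test concentration not given here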
Sequence of Luciferin 4-monooxygenase (Photinus pyralis) (P08659 whole entry, looked up): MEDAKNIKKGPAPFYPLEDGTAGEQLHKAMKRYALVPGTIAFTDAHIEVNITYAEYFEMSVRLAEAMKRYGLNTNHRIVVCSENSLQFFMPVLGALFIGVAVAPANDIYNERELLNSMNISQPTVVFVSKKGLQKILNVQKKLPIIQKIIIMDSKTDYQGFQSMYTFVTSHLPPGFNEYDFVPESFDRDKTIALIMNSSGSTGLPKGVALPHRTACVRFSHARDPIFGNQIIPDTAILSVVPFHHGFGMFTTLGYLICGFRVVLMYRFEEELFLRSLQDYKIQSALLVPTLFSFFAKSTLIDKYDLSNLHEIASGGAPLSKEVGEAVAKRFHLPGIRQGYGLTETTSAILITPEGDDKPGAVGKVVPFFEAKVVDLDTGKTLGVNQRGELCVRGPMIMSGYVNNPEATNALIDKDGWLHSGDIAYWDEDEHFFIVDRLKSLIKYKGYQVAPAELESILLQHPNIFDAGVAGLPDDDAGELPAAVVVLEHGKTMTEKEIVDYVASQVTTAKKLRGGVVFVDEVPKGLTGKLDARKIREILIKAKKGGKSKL

SMILES | composite z-score [1] | composite z-score [2] | composite z-score [3] | composite z-score [4] | composite z-score [5] | composite z-score [6] | z-score [7] | composite z-score (Lefty1) | composite z-score [8] | z-score [9]
CN1C(=O)C2C=CC(C(O)c3ccccc3)N(NC(=O)OC(C)(C)C)C2C1=O (stereo not given) | 0.884 | 1.12 | 0.164 | 0.513 | -0.0714 | -0.27 | -0.165 | -0.525 | 1.05 | 0.22 (inactive)
CC1CC/C=C\[C@H]2OC34C=CCN(CCN5CCOCC5)C(=O)[C@H]3N(CCCCCO)C(=O)[C@@H]4C2C(=O)O1 (stereo not given in full) | -0.417 | -1.44 | -0.197 | -1.2 | -0.381 | -0.206 | -0.485 | -0.376 | -0.577 | -0.115 (inactive)
C=CCN1C(=O)[C@@]2(O[C@@H](CCO)[C@H]([Si](C)(C)c3ccc(OC)cc3)[C@H]2C)c2cc(NC(C)=O)ccc21 | 1.48 | 1.21 | 0.0016 | 0.818 | 1.34 | 1.45 | 0.921 | 1.22 | 0.948 | -0.301 (inactive)
O=C(NCc1ccccc1)[C@@H]1c2ccccc2C(=O)N(Cc2cc(F)cc(C(F)(F)F)c2)[C@H]1c1ccc(CO)cc1 | 2.54 | 1.19 | 0.187 | 0.571 | 1.27 | 0.339 | 1.45 | 0.61 | 0.144 | -1.13 (inactive)
O=C1OCC=C[C@H]2OC34C=CCN(Cc5ccccc5)C(=O)[C@H]3N(CCCO)C(=O)[C@@H]4[C@@H]12 (stereo not given in full) | 2.26 | 0.374 | 1.14 | -0.827 | 0.397 | -0.56 | -0.63 | 1.12 | -0.0711 | -0.241 (inactive)
O=C1C2C=CC(C(O)C3CC=CCC3)N(n3cnnc3)C2C(=O)N1Cc1ccccc1 (stereo not given) | 0.794 | -0.288 | 0.559 | 0.909 | -0.439 | -1.14 | -0.704 | -1.07 | 0.451 | 0.934 (inactive)
COc1ccc([Si](C)(C)[C@H]2[C@H](CC(=O)N3CCC[C@H]3CO)O[C@@]3(C(=O)N(Cc4cccc(N5CCC5=O)c4)c4ccccc43)[C@@H]2C)cc1 | 0.744 | 1.24 | 0.474 | 0.734 | 1.36 | 1.55 | 1.4 | 1.38 | 0.532 | -0.493 (inactive)
Cn1c2c(c3ccccc31)C(=O)C1NC2C=CC1(C)C(=O)OCc1ccccc1 (stereo not given) | 0.262 | 0.291 | 0.0584 | 0.351 | -2.07 | -2.05 | -0.591 | -1.82 | 0.757 | 1.15 (inactive)
COCCOC(=O)N1C(=O)[C@@]2(c3cc(C#Cc4ccc(OC)cc4)ccc31)[C@H](C(N)=O)[C@H]1C(=O)O[C@H](c3ccccc3)[C@H](c3ccccc3)N1[C@@H]2c1ccc(O)cc1 | -0.994 | -0.923 | -0.582 | -1.48 | -0.694 | -2.13 | -0.335 | -2.08 | 0.17 | -0.245 (inactive)
Cc1ccc(S(=O)(=O)N2CC(C(=O)O)=CCC2c2ccccc2)cc1 (stereo not given) | -0.67 | -0.2 | 0.223 | -0.275 | -1.22 | -1.14 | -1.33 | -0.946 | 0.0972 | 1.52 (inactive)
O=S(=O)(NCCCO)c1ccc(Br)cc1 | 0.309 | 0.918 | 0.0087 | -0.088 | 1.17 | 0.663 | 0.802 | -0.0569 | 0.54 | -0.0622 (inactive)
CC(C)[C@H]1COC(=O)N1C(=O)[C@H]1[C@@H](c2ccccc2)N(c2ccccc2)O[C@@H]1C | -0.0372 | 0.706 | 0.201 | 0.635 | 0.562 | 0.57 | 0.78 | 0.593 | 0.127 | 0.132 (inactive)
C=C(/C(=C/C[C@@H](OC(=O)c1ccncc1)c1ccc(CO)o1)c1cc(C(=O)OC)ccc1OC)C(C)C | 1.02 | 1.23 | 0.317 | 0.415 | 1.09 | 1.3 | 0.375 | 1.24 | 0.553 | -4.24 (inactive)
O=C(NCCN1CCOCC1)[C@@H]1c2ccccc2C(=O)N(Cc2cc(F)cc(C(F)(F)F)c2)[C@H]1c1ccc(CO)cc1 | 0.195 | 0.0794 | 0.205 | -0.732 | 0.687 | -0.77 | 2.17 | 0.314 | -0.254 | -0.183 (inactive)
COC(=O)[C@@]1(Cc2ccc(OC)cc2)[C@H]2c3cc(C(=O)N4CCCC4)n(CCN4CCOCC4)c3C[C@H]2CN1C(=O)c1ccccc1 | 0.954 | 1.19 | 1.75 | 0.998 | 0.193 | -0.125 | 0.892 | -0.499 | 0.76 | 1.12 (inactive)
[N-]=[N+]=Nc1ccccc1[C@H]1OC(c2ccc(OCCCO)cc2)=N[C@@]1(CCS(=O)(=O)c1ccccc1)C(=O)N1CCOCC1 | 2.83 | 1.26 | 1.32 | 1 | 1.3 | 1.73 | -0.218 | 0.225 | 1.47 | -15 (active)
C=CCNC(=O)[C@@H]1[C@H]2C(=O)O[C@H](c3ccccc3)[C@H](c3ccccc3)N2[C@H](c2ccccc2OCCO)[C@@]12C(=O)N(C(=O)OCCOC)c1ccc(C#CCC(C(=O)OC)C(=O)OC)cc12 | 1.39 | 1.23 | 1.25 | 0.896 | 1.04 | 1.42 | -0.453 | 1.11 | 1.12 | 0.112 (inactive)
C/C=C/[C@H](CCn1cc([C@H](O)c2ccccc2)nn1)[Si](C)(C)c1ccc(OC)cc1 | 0.382 | -0.559 | -0.3 | -1.17 | -0.735 | -0.997 | 0.45 | -0.781 | -0.777 | 0.173 (inactive)
C=CCOC(=O)[C@@H]1[C@H]2C(=O)O[C@H](c3ccccc3)[C@H](c3ccccc3)N2[C@H](c2ccc(OCCOC(=O)[C@H]3C[C@H]4C(=O)N[C@@H](CCCC[N+](C)(C)C)C(=O)N4[C@H]3c3cccc(OCCO)c3)cc2)[C@@]12C(=O)Nc1ccc(I)cc12 | 1.3 | 1.18 | 0.163 | 0.496 | 1.4 | 1.55 | -0.93 | 1.15 | 0.115 | -0.138 (inactive)
COCCOC(=O)N1C(=O)[C@@]2(c3cc(C#CC4=CCCCC4)ccc31)[C@H](c1ccc(OCCO)cc1)N1[C@H](c3ccccc3)[C@H](c3ccccc3)OC(=O)[C@H]1[C@@H]2C(=O)Nc1nc2ccccc2s1 | 0.317 | 1.18 | 0.358 | 0.929 | 1.19 | 0.571 | -2.19 | 0.982 | 0.53 | -2.79 (inactive)
COCCOC(=O)N1C(=O)[C@@]2(c3cc(C#CC4=CCCCC4)ccc31)[C@H](C(=O)N1CCN(c3ncccn3)CC1)[C@H]1C(=O)O[C@H](c3ccccc3)[C@H](c3ccccc3)N1[C@@H]2c1ccc(OCCO)cc1 | 1.07 | 1.16 | 0.31 | 0.229 | 1.29 | 1.59 | -1.01 | 1.03 | 0.232 | -1.03 (inactive)
O=C1[C@H]2C=C(Br)[C@H](C[C@@H]2OCCOCCO)[C@@]12CO2 | 0.141 | 0.314 | -0.0415 | 0.138 | -0.864 | 0.179 | -0.271 | 0.199 | -0.0695 | 0.582 (inactive)
CN1C(=O)C2C=CC(C(O)C(C)(C)C)N(Nc3ccccc3)C2C1=O (stereo not given) | 0.218 | -0.178 | 0.694 | -0.0163 | -0.288 | -0.695 | 0.31 | -1.06 | -0.062 | 0.856 (inactive)
COC(=O)[C@@]1(Cc2ccc(OC)cc2)[C@H]2c3cc(C(=O)N4CCCC4)n(CCc4ccccn4)c3C[C@H]2CN1C(=O)c1ccccc1 | 0.0421 | 0.201 | 0.579 | 0.821 | -0.29 | -0.676 | -1.29 | -0.91 | 0.0844 | 2.15 (inactive)
O=C(CS)NCCCCCCNC(=O)[C@H]1C[C@H]2C(=O)N3CCC[C@H]3C(=O)N2[C@H]1c1ccc(O)cc1 | 1.81 | 0.828 | 0.163 | 0.702 | 1.37 | 1.34 | -0.708 | 1.16 | 0.681 | 0.102 (inactive)
C=CCN1C(=O)[C@@]2(O[C@@H](CCO)[C@H]([Si](C)(C)c3ccc(OC)cc3)[C@H]2C)c2cc(N3C(=O)COc4ccccc43)ccc21 | 1.52 | 1.02 | 0.346 | 0.578 | 0.25 | 0.27 | -0.839 | 0.0865 | 0.577 | -0.401 (inactive)
Cc1ccc(S[C@]2(C(=O)NCCCN(C)C)CC(=O)N(Cc3ccccc3)[C@@H]2c2ccc(CO)cc2)cc1 | -0.786 | -0.335 | -0.371 | -0.865 | 0.0417 | -0.734 | 0.803 | -1.53 | -0.0701 | -1.1 (inactive)
